Bioassay records deposited in PubChem BioAssay by several laboratories.
CendR NRP1 mod: NRP-1/CendR interaction modulation; O14786; AID 602438; FAM-RPARPAR peptide binding to NRP-1, fluorescence polarization; inhibition, % at 25 µM; hit rate 0.85% among 360,000;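 active means inhibition or corrected inhibition above about 18%, plus a signal ratio from 0.5 to 1.5, limit read from the data, passing the limit was not always enough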
Target sequence (O14786 whole entry, looked up): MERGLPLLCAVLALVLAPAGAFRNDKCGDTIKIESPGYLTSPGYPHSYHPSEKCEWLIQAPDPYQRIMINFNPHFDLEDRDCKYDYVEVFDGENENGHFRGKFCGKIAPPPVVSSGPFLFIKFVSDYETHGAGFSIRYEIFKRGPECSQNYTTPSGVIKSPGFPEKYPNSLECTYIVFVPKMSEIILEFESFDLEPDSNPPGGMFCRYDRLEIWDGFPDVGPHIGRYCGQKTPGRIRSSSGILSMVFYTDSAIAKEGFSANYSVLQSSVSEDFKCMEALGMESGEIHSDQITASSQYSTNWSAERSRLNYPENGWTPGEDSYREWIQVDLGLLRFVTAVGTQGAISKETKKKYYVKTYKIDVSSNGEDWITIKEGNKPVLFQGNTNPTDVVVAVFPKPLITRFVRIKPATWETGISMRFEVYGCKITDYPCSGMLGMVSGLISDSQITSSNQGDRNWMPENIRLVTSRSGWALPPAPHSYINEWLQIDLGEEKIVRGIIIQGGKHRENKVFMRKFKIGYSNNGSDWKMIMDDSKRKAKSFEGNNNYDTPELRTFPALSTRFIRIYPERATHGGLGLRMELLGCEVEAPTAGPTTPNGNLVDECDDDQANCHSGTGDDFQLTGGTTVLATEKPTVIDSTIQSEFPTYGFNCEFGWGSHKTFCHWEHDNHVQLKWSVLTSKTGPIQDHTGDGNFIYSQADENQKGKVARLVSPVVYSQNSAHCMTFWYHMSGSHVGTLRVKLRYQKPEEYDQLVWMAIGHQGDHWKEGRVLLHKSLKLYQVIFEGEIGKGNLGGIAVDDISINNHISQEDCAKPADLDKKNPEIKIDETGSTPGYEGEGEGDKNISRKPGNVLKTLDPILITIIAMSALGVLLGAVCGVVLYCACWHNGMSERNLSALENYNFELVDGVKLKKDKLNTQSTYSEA
ATG4B inhibitor: inhibitors of human ATG4B cysteine protease; ATG4B cleavage of LC3-PLA2, NBD-HPC fluorescence, 1 h; hit rate 0.51% among 340,000; Q9Y4P1; AID 504462; inhibition, % at 8.33 µM; in the data active means inhibition above about 40%
CFTR F508del cor: correctors of CFTR F508del function in bronchial epithelial cells; CFBE cells, YFP halide quenching; stimulated with forskolin plus potentiator P3; % fluorescence drop versus neutral controls; activity (quench increase), % at 7.58 µM; hit rate 0.36% among 350,000; AID 720511;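 active means mean added fluorescence quench of at least 8% versus neutral control, with both replicates also reaching 8%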;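 further: cells transiently co-express mutant CFTR-F508del with the halide-sensitive YFP; corrector assay measuring rescue of mutant channel to the surface after 24 h compound exposure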
MPTP block: permeability transition pore inhibition; isolated mouse mitochondria, Ca2+ swelling absorbance, 30 min; inhibition, % at 10 µM; hit rate 1.4% among 360,000;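 active means inhibition of 50% or more, scaled per plate between neutral and stimulator controls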
SKN-1 inh: inhibitors of C. elegans SKN-1 | C. elegans VP596 Pgst-4::GFP/RFP ratio, acrylamide-induced, 24 h | AID 624304 | inhibition, % at 21.8 µM | hit rate 0.49% among 360,000;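 active means interference check ratio from 0.5 to 1.5 plus GFP to RFP signal ratio inhibition reaching or exceeding a fixed threshold, cut at about 30% in these data, passing the limit was not always enough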
Rh123 counter: membrane potential counter-screen of mitochondrial pore inhibitors | shares compounds with MPTP block | hit rate 78% among 5,000 | inhibition, % at 10 µM | isolated mitochondria, Rhodamine 123 fluorescence | AID 624504; in the data active means inhibition above about 22%
MPTP abs DR: dose response confirmation of mitochondrial permeability transition pore inhibitors; shares compounds with MPTP block; isolated mitochondria swelling, absorbance; IC50, µM; hit rate 58% among 780; in the data active means IC50 below about 20 µM
MPTP cs DR: MPTP inhibitor counter-screen activity, dose response; shares compounds with MPTP block; isolated mitochondria counterscreen, fluorescence read-out; IC50, µM; hit rate 49% among 780; AID 651564; in the data active means IC50 below about 80 µM
Hits are given with their value; 0 = inactive; - = not tested or not shown. Sampled rows, rich in hits. Any-hit rate of the full collection: about 2.7%.

SMILES	CendR NRP1 mod	ATG4B inhibitor	CFTR F508del cor	MPTP block	SKN-1 inh	Rh123 counter	others
Cc1cc(NC(=O)c2cc3cccc([N+](=O)[O-])c3[nH]2)ccc1F	0	0	0	82.7	0	69.0
O=C(Nc1ccccc1F)Nc1ccc([N+](=O)[O-])cc1Cl	0	0	-	89.5	0	92.2
O=[N+]([O-])c1ccc(N2CCN(C(=S)Nc3ccccc3)CC2)cc1	0	0	0	0	0	-
COCC(=O)N(C)C[C@@H]1Oc2ncc(C#CC3(O)CCCC3)cc2C(=O)N([C@@H](C)CO)C[C@@H]1C	-	-	0	-	-	-
Cc1sc2ncnc(NCC3(N4CCOCC4)CCCCC3)c2c1C	0	0	-	0	0	-
Cc1cc(C)cc(NC(=O)NCc2c(-c3ccccc3)noc2C)c1	0	0	0	0	0	-
O=C(/C(=C/c1ccc(Cl)cc1)c1nc2ccccc2[nH]1)c1ccccc1	0	0	-	91	0	87
O=C(C[C@H]1CC[C@@H]2[C@H](COC[C@@H](O)CN2Cc2ccccc2)O1)N1CCOCC1	-	-	0	-	-	-
O=C(/C=C/c1cc([N+](=O)[O-])ccc1OC(F)F)Nc1cccc([N+](=O)[O-])c1	0	0	0	89.3	0	0	MPTP abs DR=8.2;MPTP cs DR=<2.5
C[C@@H]1CN([C@@H](C)CO)C(=O)Cc2cc(NC(=O)Nc3ccccc3)ccc2O[C@H]1CN(C)C(=O)NC1CCCCC1	-	-	0	-	-	-
O=C(c1ccccc1)c1ccc(OCC(O)CN2CCN(S(=O)(=O)N3CCCCC3)CC2)cc1 (stereo not given)	0	0	-	0	0	-
CCOC(=O)Cn1nc(C)c(NC(=O)c2ccc(Cl)c([N+](=O)[O-])c2)c1C	0	0	0	61	0	77
CCOC(=O)C1CCN(Cc2cccc(OC)c2)CC1	0	0	0	0	0	-
O=C(Nc1ccc(Nc2ccccc2)cc1)c1ccc(Cl)c([N+](=O)[O-])c1	0	0	0	67	0	64
CCCCOc1ncnc2c1[nH]c1ccc(C)cc12	0	0	0	83	0	56
OC(c1ccc(F)c(F)c1)c1nc(-c2ccncc2)cs1 (stereo not given)	0	-	0	0	0	-
O=C(c1cc(COc2ccc(F)cc2Cl)on1)N1CCc2sccc2C1	0	0	0	0	0	-
Cc1cc(N2CCCC2=O)cc(C)c1S(=O)(=O)NCCOc1ccc(C(C)(C)C)cc1	0	0	-	104.6	0	98.6
CC1OC(OC2C(Oc3c(-c4ccc(O)cc4)oc4cc(O)cc(O)c4c3=O)OC(COC3O[C@@H](C)[C@H](O)[C@@H](O)C3O)C(O)C2O)C(O)C(O)C1O (stereo not given in full)	0	0	0	0	0	-
O=C(Nc1ccc(Cl)cc1)Nc1nc(-c2ccccc2)cs1	0	0	0	94.1	0	91.9
O=C(O)c1ccc(/C=N\Nc2ccc(S(=O)(=O)N3CCOCC3)cc2[N+](=O)[O-])cc1	0	0	0	0	0	-
N#CC1=C(N)SC(N)=C(C#N)C1Cc1ccccc1	0	0	-	77	0	73
Cc1ccc(/C=C2\SC(=S)N(CCC(=O)NNC(=O)c3cccnc3)C2=O)cc1	0	0	-	65.0	0	58.6
COc1ccc(NC(=O)N(C)C[C@@H]2Oc3ccc(NC(=O)NC(C)C)cc3C(=O)N([C@@H](C)CO)C[C@H]2C)cc1	-	-	0	-	-	-
CCCCOc1ccc(-c2nc(-c3cccnc3)no2)cc1	0	0	-	64.1	0	0	MPTP abs DR=13.5;MPTP cs DR=14.1
SMILES	CendR NRP1 mod	ATG4B inhibitor	CFTR F508del cor	MPTP block	SKN-1 inh	Rh123 counter	others
CN(Cc1c(F)cccc1Cl)C(=O)c1cccc(S(=O)(=O)N2CCN(Cc3ccccc3)CC2)c1	0	0	0	0	0	-
C[C@H](CO)N1C[C@H](C)[C@@H](CN(C)S(=O)(=O)c2ccccc2)Oc2ccc(NC(=O)CCCCCC(=O)Nc3ccccc3N)cc2C1=O	-	-	0	-	-	-
CCCCNC(=S)Nc1ccc([N+](=O)[O-])cc1	0	0	-	94.7	0	89.4
COc1ccc(N2C(=O)CCC(C(=O)NCc3ccccn3)C2c2ccc(F)cc2)cc1 (stereo not given)	0	0	-	0	0	-
CCCC(=O)Nc1ccc2c(c1)OC[C@@H](C)N(Cc1ccccc1)C[C@@H](C)[C@@H](OC)CN(C)C2=O	-	-	0	-	-	-
O=C(C[C@@H]1C=C[C@@H](NC(=O)Nc2ccc(F)cc2)[C@H](CO)O1)NCc1ccccn1	-	-	0	-	-	-
CCCCCCC[C@@H](C/C=C/CCC(=O)N(C)C/C(=C/Cl)C/C(=C\C(=O)N1CC(OC)=CC1=O)OC)OC	0	0	0	78.9	0	0
C[C@H]1CN([C@@H](C)CO)C(=O)CCCn2cc(nn2)CO[C@@H]1CN(C)C	-	-	0	-	-	-
N#C[C@H]1[C@@H](c2ccc(/C=C/c3ccccc3)cc2)[C@@H](CO)N1C(=O)C1CCCCC1	-	-	0	-	-	-
O=C(NC1CCN(Cc2ccccc2)C1)c1cccc(S(=O)(=O)N2CCOCC2)c1 (stereo not given)	0	0	0	0	0	-
Cc1cc(O)c2c(c1O)C(=O)[C@]13C(=C2O)C(=O)[C@@H]2[C@@H](O)[C@H]1[C@@H]1[C@H](O)[C@H]3C(=O)C3=C(O)c4c(O)cc(C)c(O)c4C(=O)[C@]312	0	0	-	104	0	0
O=C(/C(=N\Nc1ccc(Br)cc1)Sc1nnnn1-c1ccccc1)c1ccccc1	0	0	-	90	0	74
CN(Cc1ccc(OC(F)F)cc1)C(=O)c1cccc(S(=O)(=O)N2CCN(Cc3ccccc3)CC2)c1	0	0	0	58	0	99
C[C@H](CO)N1C[C@H](C)[C@H](CN(C)C(=O)CN(C)C)Oc2ncc(C#CC3(O)CCCC3)cc2C1=O	-	-	0	-	-	-
Cc1ccc(Cc2c(C)c(C#N)c3[nH]c4ccccc4n3c2=O)cc1	0	0	0	88.6	0	70.2
COc1cccc(-c2cnc3c(c2)C(=O)N([C@@H](C)CO)C[C@H](C)[C@H](CN(C)Cc2ccc(C(=O)O)cc2)O3)c1	-	-	0	-	-	-
COc1cccc(/C=N/NC(=O)C(=O)N2CCCCCC2)c1O	0	0	0	0	0	-
CSc1ccc(NC(=O)NCCCN2CCN(c3ccccc3F)CC2)cc1	0	0	-	62	33	0	MPTP abs DR=0;MPTP cs DR=29
Cc1cc(C)c2oc(C(=O)Nc3ccc(S(=O)(=O)N4CCC(C)CC4)cc3)cc(=O)c2c1	0	0	-	60	0	0	MPTP abs DR=0;MPTP cs DR=0
O=C(Nc1ccc(OC(F)F)c(Cl)c1)C(c1ccccc1)c1ccccc1	0	0	0	83	0	90
Cn1c(=O)c2[nH]c(-c3ccccc3Cl)c(O)c2n(C)c1=O	0	0	-	0	0	-
C[C@H](CO)N1C[C@H](C)[C@@H](CN(C)CC2CCCCC2)OCCCC[C@H](C)Oc2ccc(NC(=O)Nc3ccc4c(c3)OCO4)cc2C1=O	-	-	0	-	-	-
O=C(Cc1ccc(Cl)cc1)Nc1ccncc1	0	0	0	58	0	0	MPTP abs DR=0;MPTP cs DR=41
CNCCCC1c2ccccc2C=Cc2ccccc21	0	0	0	0	0	-
CCOc1c(OC(C)=O)ccc(/C=C2\N=C(SCC)SC2=O)c1[N+](=O)[O-]	0	0	-	89	0	72
N#Cc1cccc(NC(=O)Nc2cccs2)c1	0	0	-	86	0	106
CCN1CCN(Cc2ccc(NC(=O)Nc3ccc(SC)cc3)cc2)CC1	0	0	-	52	0	0	MPTP abs DR=0;MPTP cs DR=0
COc1ccc2nc(N3C(=O)CNC3=S)sc2c1	0	0	0	0	0	-
